From PubChem BioAssay AID1159580 (chemical genetic matrix, 2015)
Out of some 5,500 compounds screened, about 2,000 (36%) were called active. Inconclusive results (about 18%) are left out. Rule as the data show it: active = normalized growth mostly below about 0.91 (no sharp cut-off); inconclusive = no clear call, values can overlap the other calls; inactive = mostly above about 0.92. The list shows a part of the results.

Assay: chemical genetic growth profiling, strain panel (AID 1159580);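 also: tested at 20 µM; growth read once vehicle control cultures reached saturation at 30 °C; 1 = growth at the plate median or of vehicle wells; lower values mean less growth of the strain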
Conditions: S. cerevisiae deletion strains, growth OD

Measured: normalized growth

O=C(Oc1cccc2cccnc12)c1ccccc1
active: locus YAL030W, strain snc1, stronger effect = lower value 0.928 | locus YDR137W, strain rgp1, stronger effect = lower value 0.688 | locus YDR392W, strain spt3, stronger effect = lower value 0.601 | locus YHR013C, strain ard1, stronger effect = lower value 0.623 | locus YLL026W, stronger effect = lower value 0.925 | locus YLR262C, strain YPT6 (second series), stronger effect = lower value 0.776 | locus YLR320W, strain mms22, stronger effect = lower value 0.875 | locus YMR058W, strain fet3, stronger effect = lower value 0.897 | locus YNL071W, strain lat1, stronger effect = lower value 0.875 | locus YOR070C, strain gyp1, stronger effect = lower value 0.0944 | locus YOR270C, strain vph1, stronger effect = lower value 0.414 | locus YPL078C, strain atp4, stronger effect = lower value 0.878 | locus YPL106C, strain sse1, stronger effect = lower value 0.732
inactive: locus YAL021C, strain ccr4, stronger effect = lower value 0.962 | locus YAL026C, strain drs2, stronger effect = lower value 0.921 | locus YBL061C, strain skt5, stronger effect = lower value 0.951 | locus YBR009C, strain hhf1, stronger effect = lower value 0.956 | locus YBR023C, strain chs3, stronger effect = lower value 0.956 | locus YBR171W, strain sec66, stronger effect = lower value 0.917 | locus YBR231C, strain swc5, stronger effect = lower value 0.995 | locus YBR279W, strain paf1, stronger effect = lower value 0.957 | locus YCL011C, strain gbp2, stronger effect = lower value 0.959 | locus YCL016C, strain dcc1, stronger effect = lower value 0.952 | locus YCL061C, strain MRC1, stronger effect = lower value 0.967 | locus YCL069W, strain vba3, stronger effect = lower value 0.948 | locus YCR088W, strain abp1, stronger effect = lower value 0.936 | locus YDL005C, strain med2, stronger effect = lower value 0.962 | locus YDL040C, strain nat1, stronger effect = lower value 0.951 | locus YDR001C, strain nth1, stronger effect = lower value 0.936 | locus YDR069C, strain doa4, stronger effect = lower value 0.953 | locus YDR159W, strain sac3, stronger effect = lower value 0.971 | locus YDR195W, strain ref2 1.12 | locus YDR297W, strain sur2, stronger effect = lower value 0.937 | locus YDR334W, strain swr1, stronger effect = lower value 0.921 | locus YDR335W, strain msn5, stronger effect = lower value 0.938 | locus YEL003W, strain gim4, stronger effect = lower value 0.94 | locus YEL037C, strain rad23, stronger effect = lower value 0.961 | locus YEL061C, strain CIN8 (second series), stronger effect = lower value 0.943 | locus YER015W, strain faa2, stronger effect = lower value 0.965 | locus YER016W, strain bim1, stronger effect = lower value 0.96 | locus YER111C, strain swi4, stronger effect = lower value 0.955 | locus YER155C, strain BEM2 (second series), stronger effect = lower value 0.89 | locus YFR010W, strain ubp6, stronger effect = lower value 0.951 | locus YGL167C, strain pmr1, stronger effect = lower value 0.927 | locus YGL173C, strain kem1, stronger effect = lower value 0.908 | locus YGL227W, strain vid30, stronger effect = lower value 0.939 | locus YGL240W, strain doc1, stronger effect = lower value 0.93 | locus YGL253W, strain hxk2, stronger effect = lower value 0.969 | locus YHR027C, strain rpn1, stronger effect = lower value 0.929 | locus YHR030C, strain SLT2, stronger effect = lower value 0.955 | locus YHR079C, strain IRE1, stronger effect = lower value 0.955 | locus YHR142W, strain chs7, stronger effect = lower value 0.897 | locus YJL092W, strain hpr5, stronger effect = lower value 0.972 | locus YJL095W, strain BCK1 (second series), stronger effect = lower value 0.955 | locus YJL095W, strain BCK1, stronger effect = lower value 0.916 | locus YJL115W, strain asf1, stronger effect = lower value 0.951 | locus YJL129C, strain trk1, stronger effect = lower value 0.97 | locus YJL154C, strain vps35, stronger effect = lower value 0.939 | locus YJL164C, strain tpk1, stronger effect = lower value 0.957 | locus YJL166W, strain qcr8, stronger effect = lower value 0.955 | locus YJL187C, strain SWE1, stronger effect = lower value 0.951 | locus YJR066W, strain TOR1, stronger effect = lower value 0.92 | locus YKL160W, strain elf1, stronger effect = lower value 0.935 | locus YKR026C, strain gcn3, stronger effect = lower value 0.951 | locus YKR091W, strain srl3, stronger effect = lower value 0.951 | locus YLL001W, strain dnm1, stronger effect = lower value 0.979 | locus YLL041C, strain sdh2, stronger effect = lower value 0.967 | locus YLR027C, strain aat2, stronger effect = lower value 0.95 | locus YLR113W, strain HOG1, stronger effect = lower value 0.915 | locus YLR221C, strain rsa3, stronger effect = lower value 0.958 | locus YLR258W, strain gsy2, stronger effect = lower value 0.955 | locus YLR342W, strain FKS1, stronger effect = lower value 0.962 | locus YLR357W, strain rsc2, stronger effect = lower value 0.992 | locus YLR370C, strain arc18, stronger effect = lower value 0.918 | locus YLR384C, strain iki3, stronger effect = lower value 0.952 | locus YML120C, strain ndi1, stronger effect = lower value 0.934 | locus YMR125W, strain sto1, stronger effect = lower value 0.961 | locus YMR129W, stronger effect = lower value 0.954 | locus YMR205C, strain PFK2, stronger effect = lower value 0.973 | locus YMR231W, strain pep5, stronger effect = lower value 0.969 | locus YNL183C, strain NPR1, stronger effect = lower value 0.908 | locus YNL209W, strain ssb2, stronger effect = lower value 0.946 | locus YNL248C, strain rpa49, stronger effect = lower value 0.944 | locus YNL322C, strain KRE1 (second series), stronger effect = lower value 0.963 | locus YNR049C, strain mso1, stronger effect = lower value 0.944 | locus YOR001W, strain rrp6, stronger effect = lower value 0.95 | locus YOR080W, strain dia2, stronger effect = lower value 0.973 | locus YOR083W, strain WHI5, stronger effect = lower value 0.945 | locus YOR106W, strain vam3, stronger effect = lower value 0.905 | locus YOR231W, strain MKK1, stronger effect = lower value 0.946 | locus YOR265W, strain rbl2, stronger effect = lower value 0.955 | locus YOR290C, strain snf2, stronger effect = lower value 0.945 | locus YPL051W, strain arl3, stronger effect = lower value 0.932 | locus YPL240C, strain hsp82, stronger effect = lower value 0.965 | locus YPL256C, strain CLN2, stronger effect = lower value 0.961
